Among the data in PubChem BioAssay AID2275 (Broad Institute, 2010) are viability loss activity score values, retold here.

The structures appear in SMILES notation. Hit rate of the full screen: of about 30,000 compounds, about 190 (0.63%) were called active. The sample holds actives, similar compounds and a random draw of the others, so the mix is not that of the screen. Rule as the data show it: active = viability loss activity score above about 50%; inconclusive = no clear call, values can overlap the other calls; inactive = below about 35%.

This assay can be described thus: BJeLR cell viability loss, primary screen, luminescence, CellTiterGlo ATP (AID 2275).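 Also: higher score means fewer live cells and less ATP luminescence.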 Particulars: BJeLR fibroblasts viability, 48 h, active compounds read high, HRASV12, hTERT and SV40 LT/ST transformed, concentration not given here. In general terms: Cellular ATP, detected with luciferase, serves as a proxy for viable cell number.
For `CCOC(=O)C1CCN(S(=O)(=O)c2ccc(N3C(=O)CC4(CCCC4)C3=O)c(Cl)c2)CC1`, the viability loss activity score is 1.47% (inactive).

In the case of `O=C(Nc1ccccc1C(=O)O)c1ccc(CN2CCOCC2)cc1`, the viability loss activity score is 8.6% (inactive).

Regarding `CCOC(=O)c1c(NC(=S)Nc2ccc(OC)cc2)sc2c1CC(C(C)C)OC2` (stereo not given), the viability loss activity score is 3.67% (inactive).

With `Cc1ccc(OCC(=O)Nc2ccc(-c3nn4c(C)nnc4s3)cc2)cc1`, the viability loss activity score was -1.91% (inactive).

Turning to `Cc1ccccc1NC(=O)Nc1ccccc1N1CCCCC1`, the viability loss activity score is 1.43% (inactive).

Take `CC(C)(C)NC(=S)N1CCn2cccc2C1c1ccccc1F` (stereo not given): the viability loss activity score was -3.87% (inactive).

Consider `Cc1ccc2c(c1)N(CCC(=O)NC1CCC(C)CC1)C(=O)CO2` (stereo not given), for which the viability loss activity score was -1.39% (inactive).

As to `Cc1ccc(CCNC(=O)C2(NS(=O)(=O)c3cccc4cccnc34)CCCCC2)cc1`, the viability loss activity score was 2.11% (inactive).

Consider `O=C(O)CSc1nnc(COc2ccc(Cl)cc2)n1-c1ccc(Br)cc1`, for which the viability loss activity score is 0.406% (inactive).

As to `CC(C)c1ccc(NC(=O)c2ccc(NS(=O)(=O)c3cccs3)cc2)cc1`, the viability loss activity score is 11.3% (inactive).

Take `CCOC(=O)c1cccc(NC(=O)CCOc2ccccc2)c1`: the viability loss activity score was 2.1% (inactive).

Take `COc1ccc(C(=O)OC2=C(c3ccccc3)C(=O)c3ccccc3C2=O)cc1`: the viability loss activity score was -6.2% (inactive).

As to `COc1ccc(NC(=O)Nc2cccc3c2O[C@@H](CN(C)C(=O)NC(C)C)[C@H](C)CN([C@H](C)CO)C3=O)cc1`, the viability loss activity score was -0.272% (inactive).

For the compound `CC(C)(C)c1ccc(/C=C/C(=O)NCCCn2ccnc2)cc1`, the viability loss activity score is 0.598% (inactive).

On to `Cc1ccc(N2C(=O)c3oc4cc(C)c(C)cc4c(=O)c3C2c2ccc(O)cc2)nc1` (stereo not given), for which the viability loss activity score was -1.21% (inactive).

In the case of `CCOC(=O)CCN1N=C(c2ccc(CC)cc2)CCC1=O`, the viability loss activity score was -3.96% (inactive).

`COC(=O)C1=C(C)N(C)C(=S)NC1c1ccccc1` (stereo not given): the viability loss activity score is -3.34% (inactive).

Take `CN1/C(=C/C(=S)C(C)(C)C)Sc2ccccc21`: the viability loss activity score is 0.712% (inactive).

For `Cc1ccc(S(=O)(=O)N(CC(=O)NC2CC2)C2CCCCC2)cc1`, the viability loss activity score was 5.79% (inactive).

Take `COc1ccc(-c2coc3c(C)c4oc(=O)c5cc(OC)ccc5c4cc23)cc1`: the viability loss activity score is -3.61% (inactive).

For the compound `O=C(Oc1ccc(Br)cc1)c1ccco1`, the viability loss activity score is -1.65% (inactive).

For the compound `O=C(c1ccccc1)c1cnn(-c2ccc(Cl)cc2)n1`, the viability loss activity score is 14.6% (inactive).

As for `COc1cc2c(c(OC)c1)C(c1ccccc1OC)CC(=O)N2` (stereo not given), the viability loss activity score is 0.526% (inactive).

Regarding `CCc1ccc(NC(=O)NC(C)(C)C)cc1`, the viability loss activity score was -4.47% (inactive).

Regarding `Cc1ccc2oc(=O)c3cc(C(=O)NC4CCCC4)sc3c2c1`, the viability loss activity score was 4.55% (inactive).

Turning to `CC(C)c1ccc(S(=O)(=O)N2CCN(S(=O)(=O)c3ccc(C(C)C)cc3)C(C)C2)cc1` (stereo not given), the viability loss activity score was 4.1% (inactive).

Regarding `CCCN(C(=O)CCc1nc(-c2ccccc2F)no1)c1ccccc1C`, the viability loss activity score is 14.3% (inactive).

Regarding `Cc1ccc(S(=O)(=O)c2no[n+]([O-])c2S(=O)(=O)c2ccc(C)cc2)cc1`, the viability loss activity score was 62% (active).

Take `Cc1ccc(Cl)cc1N(C)C(=O)c1cc2c(-c3ccc(Cl)cc3)nn(C)c2s1`: the viability loss activity score was -0.32% (inactive).

For the compound `CC(C)(C)c1nc(=S)[nH][nH]1`, the viability loss activity score was -5.55% (inactive).

In the case of `O=C(NC1CCCC1)c1cc(-c2ccc(Br)cc2)on1`, the viability loss activity score is -5.17% (inactive).

With `Cc1ccc(CNC(=O)CCC(=O)Nc2ccc3nc(N4CCCCC4)cc(C)c3c2)cc1`, the viability loss activity score is 0.494% (inactive).

As for `CC(C)N(Cc1nc(-c2ccccc2)no1)C(=O)CCc1ccccc1`, the viability loss activity score is -7.42% (inactive).

`CCOC(=O)c1cc2c(C)n(-c3ccccc3)c(C)c2cc(C(=O)OCC)c1=O`: the viability loss activity score is -1.14% (inactive).

Turning to `COC(OC)c1nc(SCC(=O)Nc2ccc(C(C)C)cc2)ncc1C(=O)O`, the viability loss activity score was -6.58% (inactive).

As to `NNC(=O)CN1C(c2ccc(Cl)cc2)=Nc2ccc(Cl)cc2C1c1ccccc1` (stereo not given), the viability loss activity score was 4.53% (inactive).

On to `COCCn1cc(C(=O)NC2CCCCCC2)c2c3ccccc3n(C)c2c1=O`, for which the viability loss activity score was 2.88% (inactive).

Consider `CC(c1ccccc1)N1C(=O)c2ccccc2C1Nc1ccc(F)cc1` (stereo not given), for which the viability loss activity score is -2.92% (inactive).

On to `COc1ccc(Cn2c(=O)oc3ccccc32)cc1`, for which the viability loss activity score was -1.69% (inactive).

Take `CCCn1cc(SCC(=O)N2CCc3ccccc32)c2ccccc21`: the viability loss activity score was 1.29% (inactive).

In the case of `CCC1CCCCN1C(=O)c1ccc(F)cc1` (stereo not given), the viability loss activity score was 5.08% (inactive).

For the compound `CCN(CC)C(=O)Cn1cc(SCc2ccccc2)c2ccccc21`, the viability loss activity score was -2.18% (inactive).

Regarding `O=C(NC1CCCCC1)C1CCC(CNS(=O)(=O)c2ccccc2)CC1` (stereo not given), the viability loss activity score is 6.1% (inactive).

Regarding `CC(C)(C)c1cc(C(=O)Oc2ccc(Cl)cc2)n(Cc2ccccc2)n1`, the viability loss activity score was 4.03% (inactive).

`CC1=C(C(=O)OC2CC(C)CCC2C(C)C)C(c2ccc(Br)cc2)n2nnnc2N1` (stereo not given): the viability loss activity score is -1.4% (inactive).

On to `CSc1cccc(NC(=O)CSc2nncn3c2cc2sccc23)c1`, for which the viability loss activity score was -1.6% (inactive).

As to `CCC(NCC(O)Cn1c2ccccc2c2ccccc21)C(=O)O` (stereo not given), the viability loss activity score is -1.06% (inactive).

As for `Cc1ccccc1OC1C(=O)N(CCc2ccc(F)cc2)C1c1ccc2c(c1)OCO2` (stereo not given), the viability loss activity score is 0.258% (inactive).

Turning to `N#Cc1c(-c2ccccc2)c(-c2ccccc2)nn(CC(=O)NN)c1=O`, the viability loss activity score is 26.9% (inactive).

For `Cc1c(C(=O)OC2CCCC2)[nH]c2c1C(=O)CCC2`, the viability loss activity score was -0.399% (inactive).

For `CCOc1cc(-c2cc(C)c3c(ccc4ccccc43)n2)ccc1O`, the viability loss activity score is -1.76% (inactive).

In the case of `COc1cc(S(=O)(=O)N2CCCCCCC2)ccc1-n1cnnn1`, the viability loss activity score was -2.51% (inactive).

As to `COc1cc2c(cc1OC)C1CN3CCc4cc(OC)c(OC)cc4C3CN1CC2` (stereo not given), the viability loss activity score is 18.2% (inactive).

With `O=C(CSc1ccc(Cl)cc1)N1CCc2ccccc21`, the viability loss activity score is 8.93% (inactive).

Consider `CC(=O)OCCn1c(=O)c2ccccc2c2ccccc2c1=O`, for which the viability loss activity score is 0.959% (inactive).

On to `C=CC[C@H]1Cc2ccccc2[C@H](CC=C)N1`, for which the viability loss activity score is 5.12% (inactive).

`C[C@@H]1CN([C@@H](C)CO)C(=O)c2cccc(NC(=O)Nc3ccc(C(F)(F)F)cc3)c2O[C@@H]1CN(C)S(=O)(=O)c1ccc(F)cc1`: the viability loss activity score was -0.826% (inactive).

Regarding `C/C=C(/C)C(=O)O[C@H]1CC(C)(C)C[C@H]2C3=CCC4[C@@]5(C)CC[C@H](O[C@@H]6O[C@H](C(=O)O)[C@@H](O[C@@H]7O[C@H](CO)[C@H](O)[C@H](O)[C@H]7O[C@@H]7O[C@H](CO)[C@@H](O)[C@H](O)[C@H]7O)[C@H](O)[C@H]6O[C@@H]6O[C@@H](C)[C@H](O)[C@@H](O)[C@H]6O)C(C)(C)C5CC[C@@]4(C)[C@]3(C)[C@@H](O)[C@@H](O)[C@@]12CO` (stereo not given in full), the viability loss activity score was 104% (active).

`CC1(C)Cc2c(cnn2-c2ccc(F)cc2)-c2nc3ccccc3nc21`: the viability loss activity score is -0.68% (inactive).

For the compound `OC(CN1CCN(C2c3ccccc3-c3ccccc32)CC1)c1ccccc1` (stereo not given), the viability loss activity score was 0.265% (inactive).

Take `C[C@@H]1CN([C@H](C)CO)C(=O)c2cccc(NS(=O)(=O)c3ccc(F)cc3)c2O[C@@H]1CN(C)C(=O)Nc1ccc(F)cc1`: the viability loss activity score was 3.97% (inactive).

On to `O=C(O)C1=NN(c2ccccc2)C(=O)/C1=C/c1cccs1`, for which the viability loss activity score was 5.24% (inactive).

Take `C[C@@H]1CN([C@H](C)CO)C(=O)c2cc(NS(=O)(=O)c3ccc(Cl)cc3)ccc2O[C@@H]1CN(C)CC1CCCCC1`: the viability loss activity score is -2.47% (inactive).

Take `Cc1ccccc1NCC(=O)NN`: the viability loss activity score was -2.54% (inactive).

In the case of `O=C(CCSc1nc(-c2ccco2)cc(C(F)(F)F)n1)N1CCCCC1`, the viability loss activity score is -3.03% (inactive).

Consider `NC(=O)Cn1nnc2sc3c(c2c1=O)CCCC3`, for which the viability loss activity score is 10.6% (inactive).

As for `CC1C=CCC2C(=O)N(c3cccc(Cl)c3)C(=O)C12` (stereo not given), the viability loss activity score is 0.408% (inactive).

With `CCN1C(=O)c2cccc3c(NC(=S)NC(=O)c4ccccc4)ccc1c23`, the viability loss activity score was 2.04% (inactive).

In the case of `C[C@@H]1CN([C@H](C)CO)C(=O)c2cc(NS(C)(=O)=O)ccc2O[C@H]1CN(C)C(=O)Nc1cccc2ccccc12`, the viability loss activity score is -0.115% (inactive).

Turning to `Cc1cc(C)c2c(c1)CC(C)(C)c1[nH]c(-c3ccccc3)nc1-2`, the viability loss activity score is -0.635% (inactive).

For `C[C@@H]1CN([C@H](C)CO)C(=O)c2cc(NS(=O)(=O)c3cccs3)ccc2O[C@@H]1CN(C)Cc1ccc(C(F)(F)F)cc1`, the viability loss activity score was 0.614% (inactive).

Regarding `COc1ccc(-n2nc(C(=O)NC3CCCC(C)C3C)c3c4ccccc4n(C)c3c2=O)cc1` (stereo not given), the viability loss activity score is 0.653% (inactive).

As for `Cc1cc(Sc2nnc(C)s2)c2ccccc2n1`, the viability loss activity score is 34.4% (inactive).

Turning to `CC[C@]1(O)C[C@@H]2CN(CCc3c([nH]c4ccccc34)[C@@](C(=O)OC)(c3cc4c(cc3OC)N(C)[C@H]3[C@@](O)(C(=O)OC)[C@H](OC(C)=O)[C@]5(CC)C=CCN6CC[C@]43[C@@H]65)C2)C1`, the viability loss activity score is 64.7% (active).

As for `CCCN(CCC)Cc1c(O)ccc2c(=O)c(-c3ccccc3)coc12`, the viability loss activity score was 3.33% (inactive).

Regarding `CCN(C(=O)c1coc(=O)c2ccccc12)c1cccc(C(F)(F)F)c1`, the viability loss activity score is 0.65% (inactive).

`CC(=O)Oc1ccc(N(C(C)=O)S(=O)(=O)c2ccc(Cl)cc2)cc1`: the viability loss activity score was -1.22% (inactive).

Turning to `Cc1cc(C)n(-c2ccc(-n3cccc3/C=C(/C#N)S(=O)(=O)c3ccccc3)cc2)n1`, the viability loss activity score was 1.25% (inactive).

In the case of `Cc1cc(C(C)(C)C)cc(S(=O)(=O)Nc2ccc(C(=O)N3CCC(C)CC3)cc2)c1C`, the viability loss activity score is -6.82% (inactive).

Consider `CN1c2ccccc2C(C)(C)C12Cc1cc(NS(=O)(=O)c3ccc(Cl)cc3)ccc1O2` (stereo not given), for which the viability loss activity score is 0.312% (inactive).

Take `COc1ccc(S(=O)(=O)N(C)C[C@H]2Oc3ccc(N(C)C)cc3C(=O)N([C@@H](C)CO)C[C@@H]2C)cc1`: the viability loss activity score is 0.729% (inactive).

For the compound `CSc1c(CC(=O)Nc2ccc(C)cc2)[nH]c2ccccc12`, the viability loss activity score is 1.08% (inactive).

For the compound `Cc1ccc(CC2C(=O)N(c3cccc(C(F)(F)F)c3)C(=O)C2C)cc1` (stereo not given), the viability loss activity score was 1.06% (inactive).

On to `C=CC1(C)C=C2CCC3C(C)(C)C(O[C@@H]4O[C@@H](CO)[C@H](O)[C@H]4O)CCC3(C)C2CC1O[C@@H]1O[C@H](C)[C@@H](OC)[C@H](O)[C@H]1O` (stereo not given in full), for which the viability loss activity score is -5.62% (inactive).

With `C=C1SC(Nc2ccc(C)cc2)=NC1(C)C`, the viability loss activity score is 0.0102% (inactive).
